Laboratory results published in PubChem BioAssay AID720517 (National Center for Advancing Translational Sciences (NCATS), 2013).
Results filed as inconclusive are left out. Activity calls are given as the source filed them. Calls follow the shape of the dose curve; as a rule, active = well fitted activation curve with a large enough effect; inconclusive = small, poorly fitted or top-dose-only effect; inactive = flat fitted curve, though single readings scatter.

Assay: qHTS for Inhibitors of Cell Surface uPA Generation: FP59 Counterscreen for Cherry-picked Compounds; as to activity (protection from FP59): 0% is about no effect
Conditions: FP59 anthrax toxin cytotoxicity counterscreen, cells; series mostly up to 115 µM; activity (protection from FP59): at the top concentration
Potency is read from the fitted curve at half-maximal effect.

| Compound | activity (protection from FP59) | Potency |
| --- | --- | --- |
| C=CCOC(=O)C1=C[C@H](c2ccc(C(F)(F)F)cc2)[C@@H](CCCO)[C@H](OCC)O1 | 1.86% (inactive) | – |
| O=C(CSC1=NS(=O)(=O)c2ccccc2N1)Nc1nccs1 | -1.26% (inactive) | – |
| CCOC(=O)Oc1c(OC)cc(C(=O)O[C@@H]2C[C@@H]3CN4CCc5c([nH]c6cc(OC)ccc56)[C@H]4C[C@@H]3[C@H](C(=O)OC)[C@H]2OC)cc1OC | 2.97% (inactive) | – |
| COc1ccccc1CCNC(=O)C(=O)NCC1OCCN1S(=O)(=O)c1ccc(OC)c(OC)c1 (centres undefined) | -1.42% (inactive) | – |
| C#CCOCCOCCOCCNc1nc(N2CCOCC2)nc(N2CCN(C(=O)[C@H](CCC(=O)O)n3cc([C@@H](N)CCCCN)nn3)CC2)n1 | -1.42% (inactive) | – |
| COc1ccc(C2=NS(=O)(=O)N(C)C(C(=O)NCc3ccccn3)=C2)cc1 | -1.41% (inactive) | – |
| COCCNS(=O)(=O)c1cc(OC)c(C)cc1C | -1.25% (inactive) | – |
| COCc1cc(C)nc2sc(C(=O)Nc3nccs3)c(N)c12 | -0.377% (inactive) | – |
| CCC(C)Sc1nnc(NS(=O)(=O)Cc2ccccc2)s1 (centres undefined) | -1.29% (inactive) | – |
| CC(C)(C)n1ncc2c(=O)n(Cc3ccc(Cl)cc3)cnc21 | 5.53% (inactive) | – |
| CCOc1ccc(-n2cnc3scc(-c4ccc(OC)c(OC)c4)c3c2=O)cc1 | -1.49% (inactive) | – |
| CCC1(C)NC(=O)N(CC(=O)Nc2sc3c(c2C(N)=O)CCC3)C1=O (centres undefined) | -0.768% (inactive) | – |
| Cc1cccc(CCNC(=O)Cc2ccc(NC3=NC4CS(=O)(=O)CC4S3)cc2)c1 (centres undefined) | -1.26% (inactive) | – |
| CCN1CCN(Cc2ccc(NC(=O)c3cc(NC(=O)c4cncc(-c5cccs5)c4)cc(OC)c3)cc2C(F)(F)F)CC1 | 0.284% (inactive) | – |
| O=C(Nc1ccc(Cl)cc1)Nc1nnc(-c2ccncc2)s1 | -1.66% (inactive) | – |
| O=C(NCC1CCCO1)c1ccc(NC(=O)c2ccc([N+](=O)[O-])cc2)cc1 (centres undefined) | -1.25% (inactive) | – |
| C=CS(=O)(=O)c1ccc(Oc2ccc(S(=O)(=O)C=C)cc2)cc1 | – | 52.1 µM (active) |
| CCCCN(CC(=O)Nc1cccc(S(=O)(=O)N2CCCC2)c1)Cc1nc2ccccc2c(=O)[nH]1 | 5.33% (inactive) | – |
| CCC(C)Nc1cc(C)nc2ncnn12 (centres undefined) | -1.32% (inactive) | – |
| COCCN(C(=O)c1ccc(OC2CCN(S(=O)(=O)N(C)C)CC2)cc1)C(C)C | -1.51% (inactive) | – |

| Compound | activity (protection from FP59) | Potency |
| --- | --- | --- |
| N#CCCN(C(=O)COC(=O)c1ccc2c(c1)NC(=O)CS2)c1ccc2c(c1)OCCO2 | -1.28% (inactive) | – |
| CC(=O)c1ccc(NC(=O)Nc2ccc(Br)cc2C)cc1 | -1.21% (inactive) | – |
| COc1cc(F)ccc1S(=O)(=O)n1c(C)nc2ccccc21 | -1.07% (inactive) | – |
| Clc1ccccc1N1CCN(c2ncnc3nc[nH]c23)CC1 | -1.5% (inactive) | – |
| C[N+]1(CC(O)c2ccccc2)CCCCCC1 (centres undefined) | -1.28% (inactive) | – |
| COc1ccccc1N1CCN(C2CC(=O)N(c3ccccc3)C2=O)CC1 (centres undefined) | -1.38% (inactive) | – |
| CCN(CC)CCNC(=O)/C(=C/c1cn(CC)c2ccccc12)NC(=O)c1cc(OC)c(OC)c(OC)c1 | -1.38% (inactive) | – |
| CC(/C=C1\SC(=S)N(CCCC(=O)Nc2ccc(C(=O)O)cc2)C1=O)=C\c1ccccc1 | -0.862% (inactive) | – |
| COc1ccc(C(=O)NCCCN2CCOCC2)cc1 | -1.15% (inactive) | – |
| Cc1ccc2cc(C=O)c(Cl)nc2c1 | -1.35% (inactive) | – |
| Cc1ccc(-n2nc3c(c2NC(=O)c2ccc4c(c2)OCO4)CS(=O)C3)c(C)c1 (centres undefined) | -1.07% (inactive) | – |
| COc1ccccc1C(=O)NCc1ccccc1 | -1.46% (inactive) | – |
| CC(=O)Nc1nc2ccccc2[nH]1 | -1.4% (inactive) | – |
| CCn1c2ccccc2c2n[nH]c(=S)nc21 | -1.35% (inactive) | – |
| COc1cccc(C2CC(c3ccc(C)cc3)n3ncnc3N2)c1 (centres undefined) | -0.0008% (inactive) | – |
| CCN(C1CCS(=O)(=O)C1)S(=O)(=O)c1ccc2ccccc2c1 (centres undefined) | -1.5% (inactive) | – |
| O=C(OCC(=O)N1CCOCC1)c1c(Cl)ccc(Cl)c1Cl | -1.43% (inactive) | – |
| CCNC(=S)NNC(=O)c1ccncc1 | -1.47% (inactive) | – |
| Cc1ccc(-n2cccc2C(=O)NS(=O)(=O)c2ccc(C)cc2)cc1 | -1.27% (inactive) | – |
